Test results: PMC7862700, “An all-to-all approach to the identification of sequence-specific readers for epigenetic DNA modifications on cytosine”

Tests used:
Experiment in all cases: DAPPL (digital affinity profiling via proximity ligation, sequencing); 10 mM Tris-HCl pH 7.5, 50 mM NaCl, 1 mM DTT, 4% glycerol, room temperature, 30 min; GST-TFs on glutathione beads, 16-mer random dsDNA library, 0.1% formaldehyde crosslink after washing; high values mean tight binding
Conditions in all cases: protein: recombinant; tags: N-terminal GST; dsDNA, one strand shown
[1] = biological target: T1, FLI1 (Homo sapiens, UniProt Q01543 1-452)
T1 sequence: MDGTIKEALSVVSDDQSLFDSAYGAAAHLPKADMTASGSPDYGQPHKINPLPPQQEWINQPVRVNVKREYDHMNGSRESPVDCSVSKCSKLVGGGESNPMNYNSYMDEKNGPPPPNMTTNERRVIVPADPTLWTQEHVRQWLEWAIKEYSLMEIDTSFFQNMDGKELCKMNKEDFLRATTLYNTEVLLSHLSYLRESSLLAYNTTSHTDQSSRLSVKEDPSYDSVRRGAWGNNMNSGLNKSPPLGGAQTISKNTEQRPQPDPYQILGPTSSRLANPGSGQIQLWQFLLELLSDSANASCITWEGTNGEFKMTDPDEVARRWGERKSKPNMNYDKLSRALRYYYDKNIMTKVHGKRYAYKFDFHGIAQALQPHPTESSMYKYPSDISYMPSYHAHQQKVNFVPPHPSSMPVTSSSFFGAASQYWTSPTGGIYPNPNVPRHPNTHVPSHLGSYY
In short: (§1)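 Pools were built from human transcription factors expressed in yeast as GST fusions, captured on glutathione beads and DNA-barcoded, along with a tag-only sample. Incubation with 200 nmole of a 16-mer random double-stranded DNA library lasted 30 min at room temperature in Tris/NaCl/DTT/glycerol buffer, and was followed by washing, 0.1% formaldehyde crosslinking, proximity ligation, PCR amplification and Illumina NextSeq500 sequencing. Binding signal is the quotient of each hexamer's read frequency for a factor and its frequency for the tag-only sample.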

[2] = biological target: T2, GABPA (Homo sapiens, UniProt Q06546 1-454)
T2 sequence: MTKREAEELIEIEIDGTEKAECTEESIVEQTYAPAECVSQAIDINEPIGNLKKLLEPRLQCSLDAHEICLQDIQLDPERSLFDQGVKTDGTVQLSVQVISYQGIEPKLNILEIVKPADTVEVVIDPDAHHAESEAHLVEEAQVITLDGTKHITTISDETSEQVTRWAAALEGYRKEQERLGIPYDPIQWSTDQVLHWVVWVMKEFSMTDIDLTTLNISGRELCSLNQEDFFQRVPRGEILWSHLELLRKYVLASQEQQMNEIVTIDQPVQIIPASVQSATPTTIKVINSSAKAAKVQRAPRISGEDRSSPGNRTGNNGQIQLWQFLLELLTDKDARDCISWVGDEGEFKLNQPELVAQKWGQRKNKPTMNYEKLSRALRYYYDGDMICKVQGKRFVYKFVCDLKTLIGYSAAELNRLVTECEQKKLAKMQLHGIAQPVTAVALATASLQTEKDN
In short: as §1

[3] = biological target: T3, ERG (Homo sapiens, UniProt P11308 1-479)
T3 sequence: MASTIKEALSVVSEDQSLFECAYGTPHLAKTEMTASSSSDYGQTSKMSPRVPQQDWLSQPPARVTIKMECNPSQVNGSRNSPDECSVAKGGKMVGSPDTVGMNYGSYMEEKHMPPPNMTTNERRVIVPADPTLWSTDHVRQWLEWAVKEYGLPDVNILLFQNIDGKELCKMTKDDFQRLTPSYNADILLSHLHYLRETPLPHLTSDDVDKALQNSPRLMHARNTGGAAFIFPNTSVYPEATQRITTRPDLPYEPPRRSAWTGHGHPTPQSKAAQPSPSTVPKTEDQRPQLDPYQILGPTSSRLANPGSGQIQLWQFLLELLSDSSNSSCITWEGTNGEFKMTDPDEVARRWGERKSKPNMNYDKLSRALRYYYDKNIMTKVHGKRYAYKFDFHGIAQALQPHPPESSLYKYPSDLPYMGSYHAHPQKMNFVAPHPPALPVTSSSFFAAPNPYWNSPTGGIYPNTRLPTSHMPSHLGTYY
In short: as §1

[4] = biological target: ELF1 (Homo sapiens, UniProt P32519 1-619)
Sequence of ELF1 (P32519 whole entry): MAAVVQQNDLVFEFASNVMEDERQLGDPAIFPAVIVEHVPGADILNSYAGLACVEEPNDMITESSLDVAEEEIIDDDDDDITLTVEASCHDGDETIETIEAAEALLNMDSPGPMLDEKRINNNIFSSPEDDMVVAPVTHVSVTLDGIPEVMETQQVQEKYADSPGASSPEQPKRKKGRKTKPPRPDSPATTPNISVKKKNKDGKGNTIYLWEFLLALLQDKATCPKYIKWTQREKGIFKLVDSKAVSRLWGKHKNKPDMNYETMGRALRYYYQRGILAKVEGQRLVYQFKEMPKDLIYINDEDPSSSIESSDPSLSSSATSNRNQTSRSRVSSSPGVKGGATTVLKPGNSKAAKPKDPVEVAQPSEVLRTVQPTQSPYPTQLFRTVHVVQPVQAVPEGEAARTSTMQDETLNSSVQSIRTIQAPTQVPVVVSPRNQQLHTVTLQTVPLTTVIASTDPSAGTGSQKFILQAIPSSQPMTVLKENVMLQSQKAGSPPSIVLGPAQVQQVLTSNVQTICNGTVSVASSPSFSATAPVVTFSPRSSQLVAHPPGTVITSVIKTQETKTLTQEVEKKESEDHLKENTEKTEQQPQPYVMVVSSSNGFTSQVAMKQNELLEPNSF
In short: as §1

[5] = biological target: T4, EHF (Homo sapiens, UniProt Q9NZC4 1-300)
T4 sequence: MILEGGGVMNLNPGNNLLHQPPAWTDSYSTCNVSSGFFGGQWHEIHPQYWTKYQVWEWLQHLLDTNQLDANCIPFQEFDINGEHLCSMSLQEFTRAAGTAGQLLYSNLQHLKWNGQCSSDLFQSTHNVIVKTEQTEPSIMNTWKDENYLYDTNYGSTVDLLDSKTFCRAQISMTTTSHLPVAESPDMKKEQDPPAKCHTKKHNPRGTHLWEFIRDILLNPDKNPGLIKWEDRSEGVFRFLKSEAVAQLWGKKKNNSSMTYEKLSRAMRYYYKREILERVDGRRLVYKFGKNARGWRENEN
In short: as §1

[6] = biological target: SPI1 (Homo sapiens, UniProt P17947 1-270)
In short: as §1

[7] = biological target: SPIB (Homo sapiens, UniProt Q01892 1-262)
Sequence of SPIB (Q01892 whole entry): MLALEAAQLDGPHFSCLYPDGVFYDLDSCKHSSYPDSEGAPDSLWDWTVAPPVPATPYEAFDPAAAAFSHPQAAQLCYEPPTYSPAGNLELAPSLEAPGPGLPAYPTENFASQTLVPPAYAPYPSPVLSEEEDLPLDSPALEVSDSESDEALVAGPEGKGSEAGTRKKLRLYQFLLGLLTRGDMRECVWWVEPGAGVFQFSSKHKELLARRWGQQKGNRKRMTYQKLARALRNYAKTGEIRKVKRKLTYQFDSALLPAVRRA
In short: as §1

[8] = biological target: T5, FEV (Homo sapiens, UniProt Q99581 1-238)
T5 sequence: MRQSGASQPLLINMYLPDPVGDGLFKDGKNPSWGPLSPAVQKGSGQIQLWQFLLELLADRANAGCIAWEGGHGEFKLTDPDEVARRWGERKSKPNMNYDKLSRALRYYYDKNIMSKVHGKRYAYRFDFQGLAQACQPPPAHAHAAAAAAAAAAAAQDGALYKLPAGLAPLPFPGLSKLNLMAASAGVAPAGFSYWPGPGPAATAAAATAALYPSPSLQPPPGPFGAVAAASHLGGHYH
In short: as §1

[9] = biological target: ETV5 (Homo sapiens, UniProt P41161 1-510)
Sequence of ETV5 (P41161 whole entry): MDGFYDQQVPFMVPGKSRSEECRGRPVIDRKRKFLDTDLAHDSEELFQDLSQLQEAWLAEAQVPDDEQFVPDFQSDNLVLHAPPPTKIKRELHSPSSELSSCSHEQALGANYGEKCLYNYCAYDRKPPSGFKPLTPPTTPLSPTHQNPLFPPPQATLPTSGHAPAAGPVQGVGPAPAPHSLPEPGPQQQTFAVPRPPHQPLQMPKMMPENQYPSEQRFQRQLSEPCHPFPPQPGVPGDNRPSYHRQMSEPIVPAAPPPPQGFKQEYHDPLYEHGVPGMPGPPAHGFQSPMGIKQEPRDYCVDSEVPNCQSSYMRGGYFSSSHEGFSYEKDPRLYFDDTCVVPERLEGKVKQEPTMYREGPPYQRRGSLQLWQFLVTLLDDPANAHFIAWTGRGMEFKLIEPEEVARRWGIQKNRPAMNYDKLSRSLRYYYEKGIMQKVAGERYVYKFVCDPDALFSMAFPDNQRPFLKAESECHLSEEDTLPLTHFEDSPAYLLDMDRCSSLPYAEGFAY
In short: as §1

[10] = biological target: ELF4 (Homo sapiens, UniProt Q99607 1-663)
Sequence of ELF4 (Q99607 whole entry): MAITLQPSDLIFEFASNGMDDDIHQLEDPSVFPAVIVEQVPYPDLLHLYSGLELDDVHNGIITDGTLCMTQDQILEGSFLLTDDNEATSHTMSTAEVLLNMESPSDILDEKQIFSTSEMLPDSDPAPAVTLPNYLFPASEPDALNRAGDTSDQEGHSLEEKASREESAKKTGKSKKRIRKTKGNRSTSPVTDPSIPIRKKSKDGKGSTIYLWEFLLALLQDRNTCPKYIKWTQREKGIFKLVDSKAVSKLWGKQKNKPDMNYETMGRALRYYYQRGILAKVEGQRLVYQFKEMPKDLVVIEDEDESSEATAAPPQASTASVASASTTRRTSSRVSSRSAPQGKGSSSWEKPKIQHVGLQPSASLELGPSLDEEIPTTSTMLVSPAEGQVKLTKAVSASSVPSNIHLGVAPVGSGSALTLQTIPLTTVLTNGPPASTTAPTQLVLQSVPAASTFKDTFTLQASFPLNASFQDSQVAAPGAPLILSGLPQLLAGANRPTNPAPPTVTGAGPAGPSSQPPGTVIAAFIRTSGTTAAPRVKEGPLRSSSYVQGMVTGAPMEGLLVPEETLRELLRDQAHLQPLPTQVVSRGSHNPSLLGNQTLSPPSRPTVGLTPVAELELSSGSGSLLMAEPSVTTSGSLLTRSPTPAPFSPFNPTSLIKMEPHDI
In short: as §1

[11] = biological target: T6, ELF3 (Homo sapiens, UniProt P78545 1-371)
T6 sequence: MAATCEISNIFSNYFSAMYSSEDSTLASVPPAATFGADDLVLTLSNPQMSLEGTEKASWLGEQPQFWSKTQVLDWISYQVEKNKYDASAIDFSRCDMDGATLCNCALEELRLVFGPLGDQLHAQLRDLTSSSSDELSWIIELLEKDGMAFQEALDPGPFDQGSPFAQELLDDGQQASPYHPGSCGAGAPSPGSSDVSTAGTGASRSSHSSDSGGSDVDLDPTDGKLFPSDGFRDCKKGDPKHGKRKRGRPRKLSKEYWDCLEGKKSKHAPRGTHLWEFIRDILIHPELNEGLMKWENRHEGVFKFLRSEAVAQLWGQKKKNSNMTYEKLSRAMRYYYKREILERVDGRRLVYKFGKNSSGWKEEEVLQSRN
In short: as §1

[12] = biological target: T7, ERF (Homo sapiens, UniProt P50548 1-548)
T7 sequence: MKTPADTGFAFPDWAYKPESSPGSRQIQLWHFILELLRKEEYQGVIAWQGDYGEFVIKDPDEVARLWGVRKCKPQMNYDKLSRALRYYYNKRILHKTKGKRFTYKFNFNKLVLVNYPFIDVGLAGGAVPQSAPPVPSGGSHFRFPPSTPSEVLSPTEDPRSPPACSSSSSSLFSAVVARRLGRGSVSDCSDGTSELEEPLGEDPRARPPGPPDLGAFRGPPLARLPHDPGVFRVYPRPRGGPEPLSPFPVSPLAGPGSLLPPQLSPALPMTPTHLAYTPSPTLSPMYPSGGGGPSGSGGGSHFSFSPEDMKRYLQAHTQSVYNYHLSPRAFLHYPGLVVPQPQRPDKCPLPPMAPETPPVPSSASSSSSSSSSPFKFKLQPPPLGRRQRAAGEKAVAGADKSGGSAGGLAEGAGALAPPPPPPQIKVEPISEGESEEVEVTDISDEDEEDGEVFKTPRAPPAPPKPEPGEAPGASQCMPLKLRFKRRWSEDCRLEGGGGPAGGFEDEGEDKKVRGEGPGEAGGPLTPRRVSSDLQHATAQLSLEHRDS
In short: as §1

[13] = biological target: T8, ETV3L (Homo sapiens, UniProt Q6ZN32 1-361)
T8 sequence: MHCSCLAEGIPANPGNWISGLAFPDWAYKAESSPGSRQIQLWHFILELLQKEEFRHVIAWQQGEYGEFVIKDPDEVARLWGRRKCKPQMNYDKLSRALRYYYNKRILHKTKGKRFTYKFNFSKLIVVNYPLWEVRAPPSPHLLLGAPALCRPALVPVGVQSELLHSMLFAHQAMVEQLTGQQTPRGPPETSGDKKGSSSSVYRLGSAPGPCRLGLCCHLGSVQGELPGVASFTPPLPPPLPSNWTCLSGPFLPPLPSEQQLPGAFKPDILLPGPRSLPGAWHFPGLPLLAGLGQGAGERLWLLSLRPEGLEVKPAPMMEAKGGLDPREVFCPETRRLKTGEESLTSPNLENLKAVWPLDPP
In short: as §1

[14] = biological target: T9, ETS2 (Homo sapiens, UniProt P15036 1-469)
T9 sequence: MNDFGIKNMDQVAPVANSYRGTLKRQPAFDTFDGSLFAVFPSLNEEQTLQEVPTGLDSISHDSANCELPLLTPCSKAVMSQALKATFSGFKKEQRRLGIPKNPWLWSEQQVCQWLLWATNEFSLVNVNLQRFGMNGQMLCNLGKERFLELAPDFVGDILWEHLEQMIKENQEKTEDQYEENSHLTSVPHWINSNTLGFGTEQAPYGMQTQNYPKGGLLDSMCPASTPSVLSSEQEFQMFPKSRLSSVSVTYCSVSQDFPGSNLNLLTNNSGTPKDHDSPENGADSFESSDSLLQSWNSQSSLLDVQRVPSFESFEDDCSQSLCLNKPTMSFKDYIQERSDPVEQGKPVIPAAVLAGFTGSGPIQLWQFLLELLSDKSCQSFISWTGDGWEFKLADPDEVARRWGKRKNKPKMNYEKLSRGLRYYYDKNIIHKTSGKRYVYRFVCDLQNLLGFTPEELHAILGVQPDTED
In short: as §1

[15] = biological target: T10, ETV7 (Homo sapiens, UniProt Q9Y603 1-341)
T10 sequence: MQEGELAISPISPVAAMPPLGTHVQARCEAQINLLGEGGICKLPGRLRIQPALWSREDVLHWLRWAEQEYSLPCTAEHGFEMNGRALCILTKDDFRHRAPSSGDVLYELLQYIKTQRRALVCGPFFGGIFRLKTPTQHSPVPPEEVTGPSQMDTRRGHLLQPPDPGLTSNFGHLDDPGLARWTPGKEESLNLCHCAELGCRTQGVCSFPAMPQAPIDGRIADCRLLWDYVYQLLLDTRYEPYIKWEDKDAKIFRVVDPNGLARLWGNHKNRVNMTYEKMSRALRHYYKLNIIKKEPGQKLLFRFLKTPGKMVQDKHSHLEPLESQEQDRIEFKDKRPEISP
In short: as §1

[16] = biological target: ETV6 (Homo sapiens, UniProt P41212 1-452)
Sequence of ETV6 (P41212 whole entry): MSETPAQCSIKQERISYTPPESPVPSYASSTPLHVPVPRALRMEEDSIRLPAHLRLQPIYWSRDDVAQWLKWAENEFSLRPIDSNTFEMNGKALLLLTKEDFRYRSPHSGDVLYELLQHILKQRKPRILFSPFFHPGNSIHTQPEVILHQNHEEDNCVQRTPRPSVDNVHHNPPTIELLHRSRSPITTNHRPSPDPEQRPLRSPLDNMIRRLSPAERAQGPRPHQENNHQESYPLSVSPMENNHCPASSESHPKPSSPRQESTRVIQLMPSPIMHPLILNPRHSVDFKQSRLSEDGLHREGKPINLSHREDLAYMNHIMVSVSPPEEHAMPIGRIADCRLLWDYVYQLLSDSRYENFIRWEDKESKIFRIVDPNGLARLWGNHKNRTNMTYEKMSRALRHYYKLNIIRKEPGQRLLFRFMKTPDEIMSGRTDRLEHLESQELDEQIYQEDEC
In short: as §1

Q: How did the binding signal [1] turn out when CAGCTA was run?
A: 1.1 fold enrichment (6-mer frequency, TF over GST control)

Q: And the binding signal [2]?
A: 1.06 fold enrichment (6-mer frequency, TF over GST control)

Q: What about the binding signal [3] of the same sequence?
A: 1.03 fold enrichment (6-mer frequency, TF over GST control)

Q: What about the binding signal [4] of the same sequence?
A: 1.07 fold enrichment (6-mer frequency, TF over GST control)

Q: What about the binding signal [5] of the same sequence?
A: 1.05 fold enrichment (6-mer frequency, TF over GST control)

Q: And the binding signal [6]?
A: 1.03 fold enrichment (6-mer frequency, TF over GST control)

Q: What about the binding signal [7] of the same sequence?
A: 1.04 fold enrichment (6-mer frequency, TF over GST control)

Q: And the binding signal [8]?
A: 1.02 fold enrichment (6-mer frequency, TF over GST control)

Q: What about the binding signal [9] of the same sequence?
A: 1.01 fold enrichment (6-mer frequency, TF over GST control)

Q: What about the binding signal [10] of the same sequence?
A: 1.03 fold enrichment (6-mer frequency, TF over GST control)

Q: And the binding signal [11]?
A: 1.1 fold enrichment (6-mer frequency, TF over GST control)

Q: And the binding signal [12]?
A: 1.08 fold enrichment (6-mer frequency, TF over GST control)

Q: And the binding signal [13]?
A: 1.05 fold enrichment (6-mer frequency, TF over GST control)

Q: And the binding signal [14]?
A: 1.06 fold enrichment (6-mer frequency, TF over GST control)

Q: What about the binding signal [15] of the same sequence?
A: 1.13 fold enrichment (6-mer frequency, TF over GST control)

Q: And the binding signal [16]?
A: 1.01 fold enrichment (6-mer frequency, TF over GST control)
